According to PubChem BioAssay (NCATS):
Results filed as inconclusive are left out. Activity calls are given as the source filed them. Calls follow the shape of the dose curve; as a rule, active = well fitted inhibition curve with a large enough effect; inconclusive = small, poorly fitted or top-dose-only effect; inactive = flat fitted curve, though single readings scatter.

Columns and labels:
Assay in all cases: qHTS profiling for inhibitors of Plasmodium falciparum proliferation (AID 504749); also: nearly all actives have a fitted effect of over 60% in size
Conditions in all cases: P. falciparum in erythrocytes, SYBR Green DNA, 72 h; series mostly up to 28.7 µM
CP262 = test system: CP262
Summary of the method: (§1)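 In a 72 h erythrocytic culture (37 C, humidified, 5% CO2) at 2.5% hematocrit and 0.3% starting parasitemia, compounds were tested; SYBR Green I in detergent lysis buffer stained parasite DNA overnight.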

CP265 = test system: CP265
Summary of the method: as §1

CP266 = test system: CP266
Summary of the method: as §1

CP268 = test system: CP268
Summary of the method: as §1

CP269 = test system: CP269
Summary of the method: as §1

CP286 = test system: CP286
Summary of the method: as §1

CP291 = test system: CP291
Summary of the method: as §1

CP297 = test system: CP297
Summary of the method: as §1

CP305 = test system: CP305
Summary of the method: as §1

CP315 = test system: CP315
Summary of the method: as §1

CP325 = test system: CP325
Summary of the method: as §1

CP335 = test system: CP335
Summary of the method: as §1

DFO2036 = test system: DFO2036
Summary of the method: as §1

DIV14 = test system: DIV14
Summary of the method: as §1

DIV17 = test system: DIV17
Summary of the method: as §1

DIV30 = test system: DIV30
Summary of the method: as §1

Dd2 = test system: Dd2
Summary of the method: as §1

ECU = test system: ECU
Summary of the method: as §1

FAB9 = test system: FAB9
Summary of the method: as §1

GB4 = test system: GB4
Summary of the method: as §1

HB3 = test system: HB3
Summary of the method: as §1

ICS = test system: ICS
Summary of the method: as §1

JCK = test system: JCK
Summary of the method: as §1

N140 = test system: N140
Summary of the method: as §1

P93_24 = test system: P93_24
Summary of the method: as §1

P94_40 = test system: P94_40
Summary of the method: as §1

PAD = test system: PAD
Summary of the method: as §1

PC15 = test system: PC15
Summary of the method: as §1

PC26 = test system: PC26
Summary of the method: as §1

PC49 = test system: PC49
Summary of the method: as §1

SC27B = test system: SC27B
Summary of the method: as §1

TAB109 = test system: TAB109
Summary of the method: as §1

TAB113 = test system: TAB113
Summary of the method: as §1

TAB165 = test system: TAB165
Summary of the method: as §1

W2 = test system: W2
Summary of the method: as §1

Measured: Potency
Potency is read from the fitted curve at half-maximal effect.

CC[C@]1([C@H]2O[C@@H]([C@@H]3O[C@](O)(CO)[C@@H](C)C[C@H]3C)C[C@H]2C)CC[C@@H]([C@]2(C)CC[C@@]3(C[C@@H](O)[C@@H](C)[C@@H]([C@H](C)[C@H](OC)[C@H](C)C(=O)O)O3)O2)O1
active: CP262 26.9 nM | CP265 31.6 nM | CP266 53.6 nM | CP268 37.9 nM | CP269 33.8 nM | CP286 22.4 nM | CP291 19 nM | CP297 33.8 nM | CP305 33.8 nM | CP315 33.8 nM | CP325 30.1 nM | CP335 19 nM | DFO2036 35.5 nM | DIV14 33.8 nM | DIV17 26.9 nM | DIV30 37.9 nM | Dd2 39.8 nM | ECU 50.1 nM | FAB9 70.8 nM | GB4 26.9 nM | HB3 44.7 nM | ICS 20 nM | JCK 70.8 nM | N140 39.8 nM | P93_24 44.7 nM | P94_40 25.1 nM | PAD 63.1 nM | PC15 56.2 nM | PC26 23.9 nM | PC49 70.8 nM | SC27B 50.1 nM | TAB109 31.6 nM | TAB113 50.1 nM | TAB165 112 nM | W2 19 nM
